Rows were chosen to be rich in hits. Some 4.5% of all compounds tested hit in one or more screens of this group.
tim10-1 inh: growth inhibitors of tim10-1 mutant yeast, primary screen, luminescence, uHTS | inhibition, % at 20 µM | hit rate 2.2% among 330,000 | S. cerevisiae tim10-1 ts strain growth, BacTiter-Glo, 24 h;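 active means inhibition of at least 40%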;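 further: mutant grown at 25 °C; 0% = DMSO wells with yeast and 100% = wells holding no yeast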
tim23-1 inh: growth inhibitors of tim23-1 mutant yeast, primary screen, luminescence, uHTS | S. cerevisiae tim23-1 growth, BacTiter-Glo luminescence, 24 h | inhibition, % at 20 µM | hit rate 1.3% among 330,000 | AID 463212, 2010;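 active means growth inhibition of the mutant yeast at or above 50%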;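 further: temperature-sensitive mutant grown at 25 °C; plate controls were DMSO-treated mutant yeast for no effect and medium wells lacking yeast for full effect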
PfHsp90 yeast 2: growth inhibition of PfHsp90-expressing yeast, primary screen, antimalarial PfHsp90 inhibitor project, S. cerevisiae, BacTiter-Glo luminescence, single point, set 2; BacTiter-Glo ATP, 48 h; yeast lacking PDR1 and PDR3 efflux regulators; inhibition, % at 9.4 µM; hit rate 0.32% among 310,000; AID 504621, 2011;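 active means every replicate shows inhibition above about 80%, whatever the replicate mean, limit read from the data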;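 further: 0% = DMSO neutral controls and 100% = 20 µM radicicol positive controls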
TIM10 inh: growth inhibitors of isogenic TIM10 control yeast, primary screen, counter-screen for tim10-1 yeast inhibitor project, luminescence, uHTS; S. cerevisiae TIM10 strain growth, BacTiter-Glo luminescence, 24 h; inhibition, % at 10 µM; hit rate 1.4% among 330,000; AID 463195, 2010;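 active means inhibition of 40% or more at the single tested concentration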;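 further: wild-type TIM10 isogenic control strain grown at permissive 25 °C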
SKKanGAS inh: S. pyogenes SKKanGAS growth inhibitors in kanamycin, primary screen, streptokinase expression inhibitor project, SKKanGAS strain, BacTiter-Glo luminescence; 6 h; inhibition, % at 7.5 µM; hit rate 1.3% among 300,000; AID 1662, 2009;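 active means mean replicate score, as percent of positive control median, at least 50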;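 further: strain carries kanamycin resistance gene driven by streptokinase promoter and grows in 40 µg/ml kanamycin; loss of luminescence reflects streptokinase promoter inhibition or plain growth inhibition; 0% = median of DMSO wells and 100% = positive control at its reference dose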
NALP3 yeast inh: NALP3 inflammasome inhibitors in reconstituted yeast, primary screen, luminescence, uHTS. Yeast reconstituted NLRP3/ASC/caspase-1, beta-gal luminescence, 24 h. inhibition, % at 10 µM. hit rate 0.39% among 330,000;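 active means inhibition of 50% or more; inactive means inhibition below 50%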;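 further: plate controls were induced DMSO wells for no effect and uninduced yeast grown without galactose for full effect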
NALP3 confirm: NALP3 inhibitors retested in yeast, confirmation, luminescence, single concentration; AID 435006, 2010; hit rate 81% among 1,300; inhibition, % at 10 µM; shares compounds with NALP3 yeast inh; yeast expressing human NALP3; in the data active means inhibition above about 48%
Casp1 ASC ctr: CASP1-PYCARD signaling inhibition in yeast, confirmatory test, counterassay for NLRP3 inhibitor program, one-dose. shares compounds with NALP3 yeast inh. yeast expressing Caspase-1-ASC, luminescence counter screen. inhibition, % at 10 µM. hit rate 66% among 1,000
NALP3 retest: NALP3 inhibitors in yeast, repeat test, confirmation, luminescence, single concentration, retest | inhibition, % at 10 µM | yeast expressing human NALP3, luminescence read-out | shares compounds with NALP3 yeast inh | hit rate 53% among 1,000
An asterisk follows results filed as active; nt = not tested or not shown. Unless noted, no stated cut-off is given here; in the data, active means inhibition above about 50%; inactive means the rest.

SMILES | tim10-1 inh | tim23-1 inh | PfHsp90 yeast 2 | TIM10 inh | SKKanGAS inh | NALP3 yeast inh | NALP3 confirm | Casp1 ASC ctr | NALP3 retest
CC(C)Sc1nc2c(c(=O)n(C)c(=O)n2C)n1Cc1ccc(Cl)cc1 | 1 | 23 | -42 | -18 | 14 | 12 | nt | nt | nt
O=C(Nc1ccc([N+](=O)[O-])cc1)Nc1ccc(Cl)cc1F | 25 | -19 | 17 | 4 | 58* | 76* | 49* | 27 | 20
CCN(CC)c1ccc(NC(=O)CSC(=O)c2ccccc2)cc1 | -13 | 28 | 3 | 10 | nt | 56* | 54* | 57* | 42
CSc1oc(-c2ccccc2)nc1S(=O)(=O)c1ccc(C)cc1 | 18 | 8 | -1 | -9 | -12 | 53* | 68* | 56* | 48
Cc1cc2ccccn2c1C(=O)c1ccccc1F | -12 | 21 | 22 | -2 | 4 | 51* | 61* | 49 | 41
CC1S/C(=N\N=C\c2cccc([N+](=O)[O-])c2)N(C(C)(C)C)C1=O (stereo not given) | -12 | 0 | 11 | -4 | -5 | 16 | nt | nt | nt
CCCNC(=O)N(CCOC)CC1CCCN(C2Cc3ccccc3C2)C1 (stereo not given) | 4 | 7 | -14 | -7 | -5 | 17 | nt | nt | nt
O=C(Nc1ccc(S(=O)(=O)N2CCCCC2)cc1)c1ccccc1F | 31 | 29 | -16 | 25 | 5 | 24 | nt | nt | nt
CC1(C2CCC3(C)OC3C2)CO1 (stereo not given) | nt | nt | -3 | nt | nt | nt | nt | nt | nt
OCCN(CCO)c1ccc(C(c2ccccc2Cl)c2ccc(N(CCO)CCO)cc2Cl)c(Cl)c1 | 28 | 4 | -22 | -5 | 83* | 1 | nt | nt | nt
CCC1(CC)Cc2ccccc2-c2nc(NCCO)[nH]c(=O)c21 | 23 | 15 | 3 | 11 | -4 | 12 | nt | nt | nt
COc1ccc(OCC2NCCc3cc(OC)c(OC)cc32)cc1 (stereo not given) | 24 | 36 | -33 | 19 | 1 | 12 | nt | nt | nt
COc1ccc(CC(=O)N2CCc3ccccc3C2)cc1 | 17 | 18 | -10 | 6 | 2 | 30 | nt | nt | nt
CNC(=O)c1c(O)c2cccc3c2n(c1=O)CC3 | -4 | 37 | -1 | 37 | 4 | 54* | 60* | 41 | 36
CCOC(=O)c1ccc(NC(=O)c2ccc(CN3CCOCC3)cc2)cc1 | -15 | 7 | -3 | -22 | 3 | 12 | nt | nt | nt
CCc1cc2cc(C)ccc2nc1SCC(=O)NC1CCCC1 | -17 | 6 | 11 | 5 | 3 | 54* | 62* | 35 | 32
Fc1ccc(-c2nnn3c2nc(NCc2ccccc2)c2ccccc23)cc1 | 0 | 0 | 1 | -12 | 0 | -4 | nt | nt | nt
Cc1ccc(NC(=O)NCC2CC2(Cl)Cl)cc1 (stereo not given) | -16 | 4 | 43 | -23 | 4 | 23 | nt | nt | nt
COc1ccc(CNC(=O)C2COc3ccccc3O2)c(OC)c1 (stereo not given) | 11 | 18 | nt | 13 | -4 | 53* | 65* | 46 | 39
CC1(C(=O)OCc2cc(=O)n3cc(Br)ccc3n2)CC1(Cl)Cl (stereo not given) | 24 | 41 | 5 | -1 | -3 | 64* | 72* | 78* | 64*
COc1ccc(C(=O)NC(=S)NNC(=O)c2ccc(C)cc2)cc1 | 13 | 29 | -6 | 36 | 83* | 54* | 66* | 55* | 60*
CCOC(=O)c1c(NC(=O)CC2SC(=NC)N(C)C2=O)sc(C)c1C (stereo not given) | 5 | 11 | 8 | 4 | 3 | 60* | 59* | 60* | 43
CO[C@H]1C=CO[C@@]2(C)Oc3c(C)c(O)c4c(O)c(c5c(c4c3C2=O)NC2(CCN(CC(C)C)CC2)N=5)=NC(=O)C(C)=CC=C[C@H](C)[C@H](O)[C@@H](C)[C@@H](O)[C@@H](C)[C@H](OC(C)=O)[C@@H]1C | nt | nt | nt | nt | 106* | nt | nt | nt | nt

From PubChem
